Drawing on ChEMBL document CHEMBL3988442, “University of Dundee, Small-Polar-MMV Screening Library” (2021), this text covers Percent Effect and PXC50 for eight molecules.

The structures appear in SMILES notation. Values joined by “and” are separate entries in the source; they are usually repeats but may differ in a detail not shown here. Identical values can stand only once. For some of these results: Measured potencies and affinities stand elsewhere.

In assay [1] the target is Protein translocase subunit SecA (Escherichia coli (strain K12)) (UniProt P10408). The assay is described as follows: Assay to Identify E. coli SecA ATPase Inhibitors. Format: functional. Conditions: 30 µM. The arrangement: scale not given: direction of the effect not stated beside the values.
Assay [2] deals with T1, Ubiquitin-activating enzyme e1, putative (Leishmania donovani (strain BPK282A1)) (UniProt E9BSI1).
T1 sequence (whole entry): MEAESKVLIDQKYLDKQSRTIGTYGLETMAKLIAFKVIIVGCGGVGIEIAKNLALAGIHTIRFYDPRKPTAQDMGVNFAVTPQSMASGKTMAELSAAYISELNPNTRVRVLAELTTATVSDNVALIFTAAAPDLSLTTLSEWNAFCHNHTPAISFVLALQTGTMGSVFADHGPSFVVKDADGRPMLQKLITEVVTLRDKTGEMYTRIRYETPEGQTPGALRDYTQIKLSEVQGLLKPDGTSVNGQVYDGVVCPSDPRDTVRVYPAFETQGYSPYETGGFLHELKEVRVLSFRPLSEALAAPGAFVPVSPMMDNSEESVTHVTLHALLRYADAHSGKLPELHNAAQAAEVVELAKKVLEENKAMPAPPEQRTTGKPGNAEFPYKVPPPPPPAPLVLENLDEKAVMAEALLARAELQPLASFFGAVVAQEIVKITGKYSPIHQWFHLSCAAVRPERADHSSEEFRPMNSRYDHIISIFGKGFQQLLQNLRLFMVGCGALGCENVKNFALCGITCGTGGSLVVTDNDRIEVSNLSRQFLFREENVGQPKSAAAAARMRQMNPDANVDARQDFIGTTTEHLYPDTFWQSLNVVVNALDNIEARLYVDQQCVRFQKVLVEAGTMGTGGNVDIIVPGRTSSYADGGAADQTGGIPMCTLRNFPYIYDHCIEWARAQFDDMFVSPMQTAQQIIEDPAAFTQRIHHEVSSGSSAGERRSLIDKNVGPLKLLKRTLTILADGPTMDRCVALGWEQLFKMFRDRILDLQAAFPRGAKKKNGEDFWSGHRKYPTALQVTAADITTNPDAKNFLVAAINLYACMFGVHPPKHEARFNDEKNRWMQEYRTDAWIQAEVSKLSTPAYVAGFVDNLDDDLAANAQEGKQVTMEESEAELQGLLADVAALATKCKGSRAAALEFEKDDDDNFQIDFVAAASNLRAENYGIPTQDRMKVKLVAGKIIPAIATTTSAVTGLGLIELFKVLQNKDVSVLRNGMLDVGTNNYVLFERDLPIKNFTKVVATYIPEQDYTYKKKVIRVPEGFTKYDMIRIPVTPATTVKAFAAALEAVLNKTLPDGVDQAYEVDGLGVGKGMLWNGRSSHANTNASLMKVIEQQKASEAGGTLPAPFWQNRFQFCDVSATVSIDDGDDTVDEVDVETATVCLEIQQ
The assay is described as follows: Leishmania donovani Ubiquitin Activating Enzyme (LdE1). To be noted: 30 µM. Format: functional. On the set-up: scale not given: direction of the effect not stated beside the values.

In assay [3] the target is AMP-activated protein kinase, AMPK (Homo sapiens) (UniProt P54646+O43741+P54619+Q9UGJ0+Q9Y478+Q13131+Q9UGI9). The assay is described as follows: AMP-dependent Kinase enzyme assay. An in vitro enzyme assay that detects ADP turnover that is directly proportional to AMPK activity. This uses naive AMPK that is activated during the assay with MK-8722. Type of assay: functional. The arrangement: scale not given: direction of the effect not stated beside the values. To be noted: 30 µM.

The target in assay [4] is Sialic acid-binding Ig-like lectin 9 (Homo sapiens) (UniProt Q9Y336). The assay is described as follows: Hs-Siglec9 ALPHAscreen SOP 20170721. The arrangement: scale not given: direction of the effect not stated beside the values. Conditions: 10 µM. A general note: In Alpha technology, singlet oxygen from a donor bead excites a nearby acceptor bead.
Another assay relates to Trypanosoma cruzi. Description: Trypanosoma cruzi phosphomannomutase and mannose-1-phosphate guanylyltransferase assay. Type of assay: functional. On the set-up: scale not given: direction of the effect not stated beside the values. To be noted: 10 µM.
Assay [5] concerns the target T2, Arginase-2, mitochondrial (Homo sapiens) (UniProt P78540).
T2 sequence (whole entry): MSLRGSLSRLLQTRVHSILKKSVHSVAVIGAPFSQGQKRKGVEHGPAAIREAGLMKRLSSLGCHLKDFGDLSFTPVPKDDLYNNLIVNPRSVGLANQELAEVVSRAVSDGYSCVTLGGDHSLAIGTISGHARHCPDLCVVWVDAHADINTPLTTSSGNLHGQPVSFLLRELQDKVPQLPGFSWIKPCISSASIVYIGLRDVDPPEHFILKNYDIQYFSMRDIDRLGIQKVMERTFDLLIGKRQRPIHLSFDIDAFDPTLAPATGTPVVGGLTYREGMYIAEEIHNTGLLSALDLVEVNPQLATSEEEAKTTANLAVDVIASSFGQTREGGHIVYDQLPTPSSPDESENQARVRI
Description: in vitro enzyme assay to detect the production of urea directly proportional to the activity of Arginase II. Format: functional. The arrangement: scale not given: in the data most compounds retested in dose-response had high values.

Assay [6] addresses T3, Proteasome subunit beta (Trypanosoma cruzi) (UniProt O96673).
T3 sequence (whole entry): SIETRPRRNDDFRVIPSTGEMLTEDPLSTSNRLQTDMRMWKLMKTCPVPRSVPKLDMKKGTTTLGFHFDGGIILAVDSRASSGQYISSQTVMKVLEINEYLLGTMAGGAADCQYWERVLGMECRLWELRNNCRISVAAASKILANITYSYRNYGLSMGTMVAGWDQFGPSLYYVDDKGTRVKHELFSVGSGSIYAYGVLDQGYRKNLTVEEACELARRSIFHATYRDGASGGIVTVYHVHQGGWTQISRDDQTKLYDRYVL
The assay is described as follows: Trypanosoma cruzi proteasome chymotrypsin-like activity (TcProtChymo) assay. On the set-up: scale not given: in the data most compounds retested in dose-response had high values. Format: functional. To be noted: 9.37 µM.

The next assay is filed under the species Homo sapiens. Description: To identify inhibition of the IFN signalling (Jak-Stat) pathway via expression of an eGFP reporter gene under the control of an IFN-stimulated response element (ISRE) containing MxA promoter. Type of assay: functional. On the set-up: scale not given: direction of the effect not stated beside the values. Conditions: 30 µM. In general terms: A reporter such as luciferase makes a cellular process visible.

Assay [7] deals with T4, Tyrosyl-tRNA synthetase, putative (Trypanosoma cruzi (strain CL Brener)) (UniProt Q4DSP6).
T4 sequence (whole entry): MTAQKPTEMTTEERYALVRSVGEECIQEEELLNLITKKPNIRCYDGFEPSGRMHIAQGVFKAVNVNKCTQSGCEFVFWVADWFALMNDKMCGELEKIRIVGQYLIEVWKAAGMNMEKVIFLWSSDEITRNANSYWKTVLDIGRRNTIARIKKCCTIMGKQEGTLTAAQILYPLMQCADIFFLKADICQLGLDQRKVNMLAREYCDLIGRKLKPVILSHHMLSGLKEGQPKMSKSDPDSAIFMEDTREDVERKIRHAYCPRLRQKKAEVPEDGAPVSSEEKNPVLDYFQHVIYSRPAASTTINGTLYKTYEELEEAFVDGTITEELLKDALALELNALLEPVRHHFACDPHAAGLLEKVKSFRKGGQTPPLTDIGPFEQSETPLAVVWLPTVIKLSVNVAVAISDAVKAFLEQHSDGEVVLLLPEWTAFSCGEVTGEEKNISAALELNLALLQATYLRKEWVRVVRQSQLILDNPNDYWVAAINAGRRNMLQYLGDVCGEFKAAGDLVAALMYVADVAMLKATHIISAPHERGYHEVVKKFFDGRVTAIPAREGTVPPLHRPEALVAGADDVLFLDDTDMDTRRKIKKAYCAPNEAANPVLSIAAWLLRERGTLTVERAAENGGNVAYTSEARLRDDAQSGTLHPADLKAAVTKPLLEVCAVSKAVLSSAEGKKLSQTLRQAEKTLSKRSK
The assay is described as follows: Trypanosoma cruzi tyrosyl tRNA synthetase (TcYRS) _High Tyrosine SOP. Type of assay: functional. On the set-up: scale not given: in the data most compounds retested in dose-response had high values. To be noted: 30 µM.

Assay [8] addresses T4, Tyrosyl-tRNA synthetase, putative (Trypanosoma cruzi (strain CL Brener)). The assay is described as follows: Trypanosoma cruzi tyrosyl tRNA synthetase (TcYRS) SOP. Conditions: 30 µM. Format: functional. The arrangement: scale not given: direction of the effect not stated beside the values.
Assay [9] addresses Chromo domain-containing protein 1 (Saccharomyces cerevisiae (strain ATCC 204508 / S288c) (Baker's yeast)) (UniProt P32657). Description: ScCHD-1 Enzyme Inhibition Assay. On the set-up: scale not given: in the data most compounds retested in dose-response had high values. Conditions: 30 µM. Format: functional.
For assay [10], the target named is T5, Methionyl-tRNA synthetase, putative (Leishmania donovani (strain BPK282A1)) (UniProt E9BF75).
T5 sequence (whole entry): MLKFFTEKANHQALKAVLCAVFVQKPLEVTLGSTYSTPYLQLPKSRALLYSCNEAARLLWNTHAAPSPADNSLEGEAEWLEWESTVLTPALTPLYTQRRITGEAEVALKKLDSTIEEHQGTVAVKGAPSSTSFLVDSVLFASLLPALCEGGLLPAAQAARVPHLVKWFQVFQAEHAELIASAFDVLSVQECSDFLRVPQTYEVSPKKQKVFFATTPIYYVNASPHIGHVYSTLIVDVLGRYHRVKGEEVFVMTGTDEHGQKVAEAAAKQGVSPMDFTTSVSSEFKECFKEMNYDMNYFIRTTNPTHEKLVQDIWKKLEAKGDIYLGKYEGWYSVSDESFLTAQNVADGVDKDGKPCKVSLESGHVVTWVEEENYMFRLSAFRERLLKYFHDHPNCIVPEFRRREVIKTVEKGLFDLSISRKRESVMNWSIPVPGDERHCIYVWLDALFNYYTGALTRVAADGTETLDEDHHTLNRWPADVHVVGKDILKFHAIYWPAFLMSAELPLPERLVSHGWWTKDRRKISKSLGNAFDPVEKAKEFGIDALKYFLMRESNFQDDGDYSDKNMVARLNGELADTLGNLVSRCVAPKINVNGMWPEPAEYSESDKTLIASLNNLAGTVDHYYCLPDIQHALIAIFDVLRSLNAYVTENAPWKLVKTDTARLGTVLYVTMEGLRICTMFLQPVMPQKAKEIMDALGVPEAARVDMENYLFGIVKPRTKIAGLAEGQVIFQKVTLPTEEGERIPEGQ
Description: Leishmania donovani Methionine tRNA synthetase (LdMetRS):v7. Dose response assay. Type of assay: functional. The arrangement: conc 80 nM, time 150 minutes.

In another assay the test system is N/A. Description: Trypanosoma cruzi proteasome luciferase counter-screen. Type of assay: functional. On the set-up: scale not given: direction of the effect not stated beside the values. Conditions: 9.37 µM. (In general: Counterscreens check selectivity or assay interference.)

Chain of Sialic acid-binding Ig-like lectin 9 (Homo sapiens) (Q9Y336 whole entry): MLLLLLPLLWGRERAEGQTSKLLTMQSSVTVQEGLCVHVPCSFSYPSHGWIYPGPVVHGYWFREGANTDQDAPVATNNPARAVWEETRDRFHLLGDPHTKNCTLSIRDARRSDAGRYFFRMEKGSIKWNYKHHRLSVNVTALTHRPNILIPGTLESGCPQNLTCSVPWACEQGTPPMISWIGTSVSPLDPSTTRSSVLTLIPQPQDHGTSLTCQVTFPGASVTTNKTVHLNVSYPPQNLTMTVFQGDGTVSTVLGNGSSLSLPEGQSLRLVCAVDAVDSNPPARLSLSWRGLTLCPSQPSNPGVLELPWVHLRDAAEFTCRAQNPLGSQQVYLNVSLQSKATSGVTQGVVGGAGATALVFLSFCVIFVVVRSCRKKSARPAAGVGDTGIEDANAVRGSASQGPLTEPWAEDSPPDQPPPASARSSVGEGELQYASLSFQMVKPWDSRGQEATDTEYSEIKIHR
Chain of Protein translocase subunit SecA (Escherichia coli (strain K12)) (P10408 whole entry): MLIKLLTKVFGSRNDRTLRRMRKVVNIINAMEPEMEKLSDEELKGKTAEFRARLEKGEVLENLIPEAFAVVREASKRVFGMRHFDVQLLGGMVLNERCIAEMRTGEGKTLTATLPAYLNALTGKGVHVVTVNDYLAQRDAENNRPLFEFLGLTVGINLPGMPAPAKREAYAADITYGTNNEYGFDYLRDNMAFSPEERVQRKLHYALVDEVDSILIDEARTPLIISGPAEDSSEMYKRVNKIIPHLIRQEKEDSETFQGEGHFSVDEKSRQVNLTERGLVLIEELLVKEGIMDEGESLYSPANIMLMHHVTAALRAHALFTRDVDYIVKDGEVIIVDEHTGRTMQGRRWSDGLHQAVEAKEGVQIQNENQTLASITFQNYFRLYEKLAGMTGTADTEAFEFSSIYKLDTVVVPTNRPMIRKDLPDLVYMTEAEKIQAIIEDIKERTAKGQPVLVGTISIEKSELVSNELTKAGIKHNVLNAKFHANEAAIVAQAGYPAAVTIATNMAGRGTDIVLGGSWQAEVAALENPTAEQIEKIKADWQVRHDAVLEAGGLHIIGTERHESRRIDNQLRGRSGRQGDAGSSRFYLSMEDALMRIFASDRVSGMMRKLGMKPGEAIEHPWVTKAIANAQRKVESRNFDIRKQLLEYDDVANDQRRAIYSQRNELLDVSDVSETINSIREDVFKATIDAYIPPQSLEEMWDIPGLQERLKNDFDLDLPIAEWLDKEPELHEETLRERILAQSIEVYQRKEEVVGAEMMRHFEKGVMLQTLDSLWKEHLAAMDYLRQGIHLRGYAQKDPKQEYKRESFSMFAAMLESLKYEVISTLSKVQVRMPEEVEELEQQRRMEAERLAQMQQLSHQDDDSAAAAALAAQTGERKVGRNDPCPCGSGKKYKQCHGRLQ
Chain of Chromo domain-containing protein 1 (Saccharomyces cerevisiae (strain ATCC 204508 / S288c) (Baker's yeast)) (P32657 whole entry, the tested form may be a part): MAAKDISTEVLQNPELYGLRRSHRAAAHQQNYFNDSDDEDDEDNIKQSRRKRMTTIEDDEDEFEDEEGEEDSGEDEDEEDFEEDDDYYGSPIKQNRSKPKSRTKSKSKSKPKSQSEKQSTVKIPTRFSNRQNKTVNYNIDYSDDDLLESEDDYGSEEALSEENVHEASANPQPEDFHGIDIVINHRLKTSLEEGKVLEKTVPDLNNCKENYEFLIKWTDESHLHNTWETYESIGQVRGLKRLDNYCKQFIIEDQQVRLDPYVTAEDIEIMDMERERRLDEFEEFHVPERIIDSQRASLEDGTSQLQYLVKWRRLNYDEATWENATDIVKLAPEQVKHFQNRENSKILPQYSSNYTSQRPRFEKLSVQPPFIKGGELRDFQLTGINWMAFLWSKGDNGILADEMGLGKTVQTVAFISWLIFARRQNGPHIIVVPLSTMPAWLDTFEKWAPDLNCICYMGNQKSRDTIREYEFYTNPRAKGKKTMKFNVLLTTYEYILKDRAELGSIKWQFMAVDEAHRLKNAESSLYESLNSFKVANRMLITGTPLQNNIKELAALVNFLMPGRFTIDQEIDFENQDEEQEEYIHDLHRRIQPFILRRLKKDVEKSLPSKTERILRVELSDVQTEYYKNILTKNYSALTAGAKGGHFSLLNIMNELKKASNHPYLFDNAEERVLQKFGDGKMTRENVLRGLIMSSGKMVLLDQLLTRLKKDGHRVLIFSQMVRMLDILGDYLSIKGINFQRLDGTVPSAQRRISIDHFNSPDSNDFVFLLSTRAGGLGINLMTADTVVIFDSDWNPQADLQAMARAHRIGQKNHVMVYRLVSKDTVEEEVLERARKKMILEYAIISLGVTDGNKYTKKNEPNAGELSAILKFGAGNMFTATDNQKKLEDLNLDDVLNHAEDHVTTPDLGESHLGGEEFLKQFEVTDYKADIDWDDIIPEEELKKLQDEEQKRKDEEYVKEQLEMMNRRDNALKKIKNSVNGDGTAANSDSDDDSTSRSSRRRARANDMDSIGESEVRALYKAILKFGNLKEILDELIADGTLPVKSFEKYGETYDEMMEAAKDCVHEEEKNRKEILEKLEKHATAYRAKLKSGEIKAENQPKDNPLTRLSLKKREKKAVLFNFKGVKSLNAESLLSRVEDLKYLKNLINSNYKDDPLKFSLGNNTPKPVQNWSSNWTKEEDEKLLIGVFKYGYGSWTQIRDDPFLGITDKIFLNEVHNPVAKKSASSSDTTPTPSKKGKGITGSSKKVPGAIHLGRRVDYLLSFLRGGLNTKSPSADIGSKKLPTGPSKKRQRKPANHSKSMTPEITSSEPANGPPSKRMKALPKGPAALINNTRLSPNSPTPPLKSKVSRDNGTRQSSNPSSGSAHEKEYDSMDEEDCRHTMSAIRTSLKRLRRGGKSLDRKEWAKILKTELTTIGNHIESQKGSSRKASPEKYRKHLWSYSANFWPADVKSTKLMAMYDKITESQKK

With `CN(C)CCCNC(=O)c1cc(Br)c2c(c1)OCCO2`, the Percent Effect was -3.75% in [1]; 5.33% in assay [2]; -4% in [3]; 10% in assay [4]; 3.6% in the assay on Trypanosoma cruzi; -0.54% in assay [5] (30 µM). Further, the Percent Effect in [5] (33.3 µM) was 18.2%; in [6] it was 6.28%; in the assay listed under Homo sapiens it was -10%; in assay [7], 4.92%; in [8] it was 18.5%; in assay [9] it was -7.32%.
As to `Cc1nc(NCc2nnc(C)n2C)c2c(CC(C)C)csc2n1`, the PXC50 in assay [10] (MAX_EFFECT 10.70496084) and in [10] (MAX_EFFECT 13.5770235) was under 4 in each case. Moreover, the Percent Effect in assay [3] came out at 1.71%.
For the molecule `Cc1c(C(=O)O)sc2nc(Cc3ccccc3)nc(N)c12`, the PXC50 in assay [10] (MAX_EFFECT 1.767676768) and in assay [10] (MAX_EFFECT 2.040816327) was under 4 each time. The Percent Effect in [3] was found to be 4.73%.
Turning to `N#CC1CCCN(c2nc(-c3ccccc3)nc3c2CCNCC3)C1` (stereo unspecified), the PXC50 in assay [10] (MAX_EFFECT 13.59649123) and in assay [10] (MAX_EFFECT 23.4375) was under 4 each time. Also, the Percent Effect in assay [1] is -2.62%; in assay [2] it was -5.48%; in assay [3], -0.435%; in assay [4], 0.626%; in the assay on Trypanosoma cruzi, -4.17%; in [5] (33.3 µM), 2%. The Percent Effect amounted to 11.2% in [6]; 2.12% in the assay filed under Homo sapiens; 4.17% in [7]; 3.7% in assay [8]; 9.39% in assay [9].
Regarding `Cc1nc(NCc2nncn2C2CC2)c2c(CC(C)C)csc2n1`, the PXC50 in [10] (MAX_EFFECT 9.660574413) and in [10] (MAX_EFFECT 12.53263708) was under 4 each time. Also, the Percent Effect in assay [3] is -3.8%.
For `CCn1cnnc1CNc1nc(C)nc2scc(CC(C)C)c12`, the PXC50 in assay [10] (MAX_EFFECT 12.79373368) and in assay [10] (MAX_EFFECT 13.05483029) was under 4 throughout. In addition, the Percent Effect in [3] is -1.1%.
Consider `CCC(C(=O)NCc1ccncc1)N(c1cccc(C)c1)S(C)(=O)=O` (stereo unspecified), for which the Percent Effect was -2.54% in [1]; 2.67% in assay [2]; 0.78% in assay [3]; 9.85% in [4]; 5.16% in the assay with Trypanosoma cruzi; 10.3% in [5] (30 µM). Moreover, the Percent Effect was 9.38% in assay [5] (33.3 µM); 7.32% in [6]; 18.8% in the assay filed under Homo sapiens; 2.73% in assay [7]; 13.6% in assay [8]; -7.66% in [9].
For the molecule `Cc1cnn(C2CN(CC(=O)NCc3ccccn3)C2)c1`, the Percent Effect in assay [1] is 0.391%; in assay [2], 26.3%; in assay [3], -12.2%; in assay [4] it was -9.97%; in the assay on Trypanosoma cruzi it was 7.56%; in assay [5] (33.3 µM), -4.32%. The Percent Effect in assay [6] was 63.5% and 62% and 58.8%; in the assay with N/A it was 11.6% and 13.6%; in the assay filed under Homo sapiens, -8.2%; in assay [7], 17.2%; in [8] it was 25.9%; in assay [9], -5.97%.
